{
  "source": "PubChem BioAssay (NCI)",
  "note": "This is part of a sample that, as a whole, favours compounds with a hit. Of some 79,000 tested, about 15% had one in any assay. Activity calls are given as the source filed them. Cut-off read from the data, not from the text of the source: active = growth inhibition above about 70%; inactive = the rest.",
  "data": [
    {"test": "NCI Yeast Anticancer Drug Screen. Data for the cln2 rad14 strain (AID 165);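 note: 0% = growth equal to vehicle treated cultures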", "settings": "S. cerevisiae cln2 rad14 strain, at 50.0 µM, hits give high values", "summary_of_the_method": "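Each compound was tested on cln2 rad14 yeast. Inhibition of growth was calculated against vehicle-exposed controls.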", "values": [
      {"smiles": "CN(C)CCC(=O)Cc1ccccc1", "growth inhibition": "-8.15% (inactive)"},
      {"smiles": "O=S(=O)(O)c1cccc2cccc(Nc3ccccc3)c12", "growth inhibition": "-33.1% (inactive)"},
      {"smiles": "O=C(CC1Sc2ccccc2NC1=O)Nc1cc(Cl)ccc1Cl", "note": "(stereo not given)", "growth inhibition": "25.3% (inactive)"},
      {"smiles": "Nc1ccc(N=Nc2ccncc2)c2ccccc12", "growth inhibition": "-15.1% (inactive)"},
      {"smiles": "Cc1ccc2occ(/C=N/NC(N)=S)c(=O)c2c1", "growth inhibition": "0.6% (inactive)"},
      {"smiles": "CC1=CC(C)S(=O)(=O)C1", "note": "(stereo not given)", "growth inhibition": "-5.7% (inactive)"},
      {"smiles": "O=S(=O)(O)c1ccc2c(N=Nc3cccc4ccccc34)c(O)c(S(=O)(=O)O)cc2c1", "growth inhibition": "41.2% (inactive)"},
      {"smiles": "C/C(C#N)=C1/Nc2ccccc2NC1=O", "growth inhibition": "-10.4% (inactive)"},
      {"smiles": "OC(CCN1CCC2CCC(C2)C1)(c1ccccc1)c1ccc(Cl)cc1", "note": "(stereo not given)", "growth inhibition": "-26.5% (inactive)"},
      {"smiles": "c1ccc2c(c1)CCc1cc3cc4c(nc3nc1-2)-c1ccccc1CC4", "growth inhibition": "-9.4% (inactive)"},
      {"smiles": "COc1ccc(C2C(=O)C(Cl)N2Nc2nc(C)cc(=O)[nH]2)cc1OC", "note": "(stereo not given)", "growth inhibition": "-2.3% (inactive)"},
      {"smiles": "O=C(OC(c1ccccc1)c1ccccc1)c1ccccc1C(=O)c1ccccc1", "growth inhibition": "-16.6% (inactive)"},
      {"smiles": "NCS(=O)(=O)O", "growth inhibition": "9.5% (inactive)"},
      {"smiles": "COc1ccc2nc(NCCNCCO)cc(NCCNCCO)c2c1", "growth inhibition": "4.65% (inactive)"},
      {"smiles": "COc1cc(C(c2c(O)c3ccccc3oc2=O)N2CCCC2)cc(OC)c1OC", "note": "(stereo not given)", "growth inhibition": "4.05% (inactive)"},
      {"smiles": "CCCCCCCCCCCCOc1ccc2ccccc2c1", "growth inhibition": "-17.6% (inactive)"},
      {"smiles": "CSC12CC3C(=O)C=C[C@@H](O)[C@@H]3N1C(=O)C1(SC)CC3C(=O)C=C[C@@H](O)[C@@H]3N1C2=O", "note": "(stereo not given in full)", "growth inhibition": "39.8% (inactive)"},
      {"smiles": "CC(=O)/C=C/N(C)c1ccc(O)cc1", "growth inhibition": "9.3% (inactive)"},
      {"smiles": "CCNC(=O)c1cc2ccccc2cc1O", "growth inhibition": "-46% (inactive)"},
      {"smiles": "Cc1ccc(S(=O)(=O)OCC2CCC(COS(=O)(=O)c3ccc(C)cc3)O2)cc1", "note": "(stereo not given)", "growth inhibition": "10.7% (inactive)"},
      {"smiles": "O=C1CC(CC(=O)c2ccc(Br)cc2)C(=O)/C1=C(/O)c1ccc(Br)cc1", "note": "(stereo not given)", "growth inhibition": "38% (inactive)"},
      {"smiles": "OC1(Cl)c2cccc3cccc(c23)C1(O)Cl", "note": "(stereo not given)", "growth inhibition": "-9.45% (inactive)"},
      {"smiles": "O=C(NC1C2CC3CC(C2)CC1C3)c1cc(/C=C/c2ccccc2)[nH]c(=S)n1", "note": "(stereo not given)", "growth inhibition": "12.2% (inactive)"},
      {"smiles": "Nc1nc2c(c(=O)[nH]1)CN(c1ccc(S(N)(=O)=O)cc1)CN2", "growth inhibition": "-7.45% (inactive)"},
      {"smiles": "COc1cc(OC)cc(C(=O)NN)c1", "growth inhibition": "17.4% (inactive)"},
      {"smiles": "COc1ccc(C2=C(c3ccccc3)C(C)(C)Oc3ccc4ccccc4c32)cc1", "growth inhibition": "14.2% (inactive)"},
      {"smiles": "O=C(CN1CCCCC1)NC(=O)N/N=C\\c1ccco1", "growth inhibition": "-59% (inactive)"},
      {"smiles": "O=C(c1cccs1)c1ccc2ccccc2c1C(=O)O", "growth inhibition": "3.9% (inactive)"},
      {"smiles": "CC1(C)OCC(C2OC3OC(C)(C)OC3C2OP(=O)(N2CC2)N2CC2)O1", "note": "(stereo not given)", "growth inhibition": "-49.2% (inactive)"},
      {"smiles": "COC(=O)C1CCC(=O)N1CN(C(C)=O)c1ccccc1", "note": "(stereo not given)", "growth inhibition": "9% (inactive)"},
      {"smiles": "O=C1C2=Cc3ccccc3OC2(O)Oc2ccc(O)cc21", "note": "(stereo not given)", "growth inhibition": "-2% (inactive)"},
      {"smiles": "O=S(=O)(Cc1ccccc1)C(I)c1ccccc1", "note": "(stereo not given)", "growth inhibition": "51% (inactive)"},
      {"smiles": "O=c1[nH]c2cc(Cl)ccc2c2cc(Cl)ccc12", "growth inhibition": "-3.3% (inactive)"},
      {"smiles": "CCOC(=O)C(CN)c1ccccc1", "note": "(stereo not given)", "growth inhibition": "-32.9% (inactive)"},
      {"smiles": "O=[N+]([O-])c1c(Nc2ccccc2)ncnc1Nc1ccccc1", "growth inhibition": "3.45% (inactive)"},
      {"smiles": "COC(C)C(NC(=O)C1CCCN1C)C1OC(SCCOC(=O)c2ccccc2O)C(O)C(O)C1O", "note": "(stereo not given)", "growth inhibition": "13.4% (inactive)"},
      {"smiles": "CCCCOC(=O)NC(=O)c1cn(CCCOC(=O)CCCCCCCCC(=O)OCCCn2cc(C(=O)NC(=O)OCCCC)c(=O)[nH]c2=O)c(=O)[nH]c1=O", "growth inhibition": "5.05% (inactive)"},
      {"smiles": "O=[N+]([O-])c1ccc(NN=C2CCCCCC2)c([N+](=O)[O-])c1", "growth inhibition": "-99% (inactive)"},
      {"smiles": "CN(C)c1ccc(/C=C/C=C(/C#N)c2ccccc2)cc1", "growth inhibition": "32.2% (inactive)"},
      {"smiles": "O=C(NCCN1CCCC1)Nc1ccccc1Cl", "growth inhibition": "-10.1% (inactive)"}
    ]}
  ]
}
